Source: PubChem BioAssay
Shown are actives, neighbours in structure and some others; about 3% of the full set was active somewhere.
Tb PYK inh: qHTS of Trypanosoma Brucei Inhibitors; pyruvate kinase (Trypanosoma brucei), Q57TT1; TbPYK enzyme, Kinase-Glo Plus ATP luminescence, 45 min; Potency, µM (doses to about 76.8 µM), for the others: top-dose activity, negative = inhibition, most hits filed as inhibitors; hit rate 0.12% among 410,000; AID 624173, 2012; note: nearly all actives have a fitted effect of over 50% in size
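Activity of T. brucei pyruvate kinase was followed by Kinase-Glo Plus luminescence after the enzyme reacted 45 min at room temperature with 130 uM ADP (final) and substrate. Test compounds were added before ADP at multiple concentrations.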
LmPK inhibitor: qHTS Assay for Inhibitors of Leishmania Mexicana Pyruvate Kinase (LmPK) | Q27686 | purified LmPK, Kinase-Glo ATP luminescence, 1 h | Potency, µM (doses to about 57.5 µM), without a hit: at the highest dose activity change, negative = inhibition, hits mostly inhibitors | hit rate 0.37% among 290,000 | AID 1721, 2009
Target sequence (Q27686 whole entry, looked up): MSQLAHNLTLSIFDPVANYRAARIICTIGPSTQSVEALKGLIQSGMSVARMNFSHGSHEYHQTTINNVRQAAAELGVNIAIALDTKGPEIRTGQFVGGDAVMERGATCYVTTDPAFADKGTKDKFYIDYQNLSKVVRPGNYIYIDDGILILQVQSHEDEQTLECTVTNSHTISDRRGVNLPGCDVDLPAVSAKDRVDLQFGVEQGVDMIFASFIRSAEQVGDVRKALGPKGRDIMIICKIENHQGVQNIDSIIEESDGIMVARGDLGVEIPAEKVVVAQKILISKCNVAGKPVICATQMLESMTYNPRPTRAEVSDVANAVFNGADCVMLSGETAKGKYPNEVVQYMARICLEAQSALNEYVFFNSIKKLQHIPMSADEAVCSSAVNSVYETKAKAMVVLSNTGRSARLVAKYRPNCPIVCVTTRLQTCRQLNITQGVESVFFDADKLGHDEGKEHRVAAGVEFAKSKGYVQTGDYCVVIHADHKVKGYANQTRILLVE
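Purified LmPK (0.1 nM) with 0.5 mM PEP and 0.1 mM ADP in imidazole buffer pH 7.2 with MgCl2/KCl, 1 h at room temperature. ATP formed was read by luciferase luminescence and normalized to no-enzyme and uninhibited controls.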
Sm TGR block: qHTS Assay for the Inhibitors of Schistosoma Mansoni Peroxiredoxins. purified TGR, DTNB reduction, TNB absorbance 405 nm. Potency, µM (titrated, usually from 114 µM), for the others: top-dose activity change, negative = inhibition, usual class: inhibitors. hit rate 3% among 360,000. Schistosoma mansoni thioredoxin glutathione reductase (TGR), Q962Y6; note: nearly all actives have a fitted effect of over 60% in size
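TGR 20 nM + NADPH 100 uM (dispensed conc.), cpd preinc 15 min RT; start with NADPH (500 uM addition) then DTNB (15 mM addition). Kinetic TNB absorbance, 405 nm filter. Four-parameter Hill fit across titration.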
RE007 growth inh: qHTS Assay for Inhibitors of the HIV-1 protein Vpr | hit rate 0.21% among 360,000 | Potency, µM (series often up to 92.2 µM), for the others: at the highest dose activity change, negative = less growth, most hits filed as inhibitors | S. pombe RE007 Vpr strain, BacTiter-Glo ATP luminescence, 24 h; active = well fitted falling curve with a large enough effect; inconclusive = small, poorly fitted or top-dose-only effect; inactive = no such curve, though single readings can be large or run the other way; note: nearly all actives have a fitted effect of over 50% in size
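Fission yeast RE007 carrying one integrated HIV-1 vpr copy, seeded at OD 0.01 in PMG+AL medium with 23 nL pinned compound. Grown 24 h at 30 degrees; viability read by BacTiter-Glo luminescence after 5 min.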
Numbers without * were called inactive; ? = inconclusive; / = not tested or not shown. Unless noted, calls come from the whole dose curve; as a rule, active = well fitted curve in the direction sought with a large enough effect; inconclusive = small, poorly fitted or top-dose-only effect, or another doubt; inactive = no such curve, though single readings can be large; an effect the other way counts as inactive or inconclusive. % is set by controls: 0 for no effect and ±100 for the full control effect; potency is the fitted concentration of half-maximal effect.

SMILES	Tb PYK inh	LmPK inhibitor	Sm TGR block	RE007 growth inh
CC(C)(C)[C@]1(O)CCN2CC3c4ccccc4CCc4cccc(c43)[C@@H]2C1 (some centres not stated)	3.7%	/	/	/
CCN1C(=O)[C@H]2[C@@H](c3ccc(-c4ccc(OC)cc4)c(OC)c3)N[C@@](CC(C)C)(C(=O)OC)[C@H]2C1=O	-0.4%	/	/	-10.2%
COc1ccc(C2(C)NC(=O)N(CC(=O)NC(C)c3ccc(CC(C)C)cc3)C2=O)cc1 (configuration not stated)	-9.7%	-1.8%	-4.0%	-15.0%
CC(C)CN1CCC2(CC1)CCN(C(=O)c1cccn1C)CC2	0.0%	/	/	/
O=C1C=CC(=O)N1c1ccc2c(c1)C(NC(=O)C(F)(F)F)c1ccccc1-2 (configuration not stated)	?	/	/	39.8µM*
CC[C@@]1(c2ccccc2OC)C(=O)N(C(=O)OC)N1C(=O)OC	-1.1%	-4.3%	25.1µM*	-12.0%
CC(=O)NC(c1ccco1)c1cc(Cl)c2ccc(N(C)C)nc2c1O (configuration not stated)	/	/	3.98µM*	/
Cc1cc(C(=O)CS(=O)(=O)c2ccccc2)cc(C)c1OC(=O)N(C)C	-8.5%	-21.0%	-8.4%	5.4%
CCc1ccc(CCC(=O)Nc2nccs2)o1	0.0%	15.3%	31.6µM*	-19.1%
Oc1c(N=Nc2ccccn2)ccc2ccccc12	?	12.6µM*	-3.9%	17.8µM*
COc1ccc(C(=O)COC(=O)c2cccnc2Cl)c(OC)c1	-1.9%	-2.9%	-1.1%	20.4%
O=C(Nc1ccccc1)N(Cc1cccs1)c1ccc(Cl)cc1	-1.2%	/	-1.0%	/
O=C(N/N=C/C=C\c1ccco1)c1ccccn1	-15.5%	-4.4%	10µM*	1.9%
Cc1sc(NC(=O)c2ccco2)c(C(c2ccccc2)N2CCC(C)CC2)c1C (configuration not stated)	4.2%	6.8%	-17.7%	-17.0%
CN1C(C(=O)c2ccccc2)=C(OC(=O)c2ccc(Br)cc2)c2ccccc2S1(=O)=O	1.9%	/	-4.6%	/
Cc1ccsc1C=C1C(=O)c2ccccc2C1=O	-8.4%	14.1µM*	0.0%	?
CCOc1ncccc1C(=O)Nc1ccc(C)cn1	-1.1%	-4.2%	0.3%	-12.9%
O=C(O)/C=C\C(=O)Nc1ccccc1N1CCN(c2ccccc2)CC1	-1.4%	-1.1%	11.2µM*	-0.9%
Oc1ccc(NCc2cccc(OCc3ccccc3)c2)cc1	?	0.5%	12.6µM*	-25.2%
Cc1cc(C)cc(Nc2cc(C(=O)NCc3ccccc3)c3ccccc3n2)c1	1.8%	/	35.5µM*	/
Cc1occc1C(=O)Nc1cccc2ccccc12	-11.1%	25.1µM*	-30.6%	?
Cc1ccc(C)c(N2CCN(C(=O)c3cc4c(=O)oc5ccccc5c4s3)CC2)c1	2.9%	/	89.1µM*	/
O=C(/C=C/c1ccco1)Nc1ccc2nn(-c3ccccc3)nc2c1	-2.0%	0.5%	31.6µM*	3.9%
Cc1c(Cl)cccc1NC(=O)c1cc(-c2cccc(Cl)c2)on1	0.4%	/	9.7%	/
COc1ccc2ccccc2c1/C=N/N1C(=O)CSC1=S	-8.1%	6.8%	-2.8%	-7.2%
C#CCCc1ccccc1/C=[N+](/C)[O-]	0.7%	/	11.2µM*	-14.4%
CCOc1ccc(NC(=O)CCCc2nc(-c3cccc(OC)c3)no2)cc1	3.3%	/	3.1%	/
Fc1ccccc1C1CC(c2ccco2)=Nc2ccccc2S1 (configuration not stated)	-14.1%	0.9%	8.91µM*	25.1µM*
CCOC(=O)C1CCCN(C2CC(=O)N(c3ccccc3)C2=O)C1 (configuration not stated)	-2.6%	-1.6%	?	?
Nc1nc2c(s1)CCc1c-2cnn1-c1ccccc1	?	14.1µM*	2.82µM*	/
